The values that follow come from PubChem BioAssay (EPA / NIEHS).

Results filed as inconclusive are left out. Calls of active or inactive are those of the source. Rule for the calls: active = hit-call score of the fitted dose curve at least 0.9, where 1 is the maximum; inconclusive = response in the unintended direction; inactive = score below 0.9.

Experiment [1] can be described thus: ACEA_AR_agonist_AUC_viability: ACEA Biosciences xCELLigence Real-Time Cell Analysis on Androgen Receptor Agonism for Viability (AID 2283775).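 For AC50: viability read 80 hours after compound addition.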 In a few lines: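 Read-out is area under the impedance curve at 80 h post-dose in 22Rv1 cells, with DMSO as baseline and signal loss taken as reduced viability. Compounds ran in duplicate from 100 uM final.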
The nature of experiment [2]: ACEA_AR_antagonist_AUC_viability: ACEA Biosciences xCELLigence Real-Time Cell Analysis on Androgen Receptor Antagonism for Viability (AID 2283776).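 Note: area under impedance growth curve at 80 h after dosing as viability; hits lower the growth signal relative to DMSO meaning cytotoxicity.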 A digest of the protocol:
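22Rv1 human prostate cancer cells were seeded on electrode plates, monitored overnight, then exposed to eight 1:4 dilutions from 100 uM final. Impedance-based growth kinetics at 80 h gave an AUC viability endpoint normalized to DMSO.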

For experiment [3], the system named is zebrafish Androgen Receptor (AR), gene 100005148. The experiment can be described thus: ATG_zfAR_XSP1: Attagene TRANS-FACTORIAL Multi-Species (XSP1) HepG2 Assay for zebrafish Androgen Receptor (AR) (AID 2283771). A digest of the protocol: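 HepG2 cells were transiently transfected with a zebrafish AR-GAL4 reporter system and partially stimulated with 3 nM 6-alpha-fluorotestosterone. Reporter mRNA was measured after 24 h dosing by RT-PCR with capillary electrophoresis, and gain-of-signal was fitted relative to DMSO.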

Experiment [4] concerns the target zebrafish Estrogen Receptor (ESR1), esr1 (gene 259252) (UniProt P57717). The experiment can be described thus: ATG_zfER1_XSP1: Attagene TRANS-FACTORIAL Multi-Species (XSP1) HepG2 Assay for zebrafish Estrogen Receptor (ESR1) (AID 2283772). In a few lines:
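HepG2 cells were transiently transfected with multiplexed GAL4-UAS reporter units driven by chimeric NR-GAL4 proteins, dosed for 24 h with 3 nM 6-alpha-fluorotestosterone present, and reporter mRNA quantified by RT-PCR and capillary electrophoresis versus DMSO.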

In experiment [5] the test system is zebrafish Estrogen Receptor (ESR2B), gene 317733. The experiment can be described thus: ATG_zfER2b_XSP1: Attagene TRANS-FACTORIAL Multi-Species (XSP1) HepG2 Assay for zebrafish Estrogen Receptor (ESR2B) (AID 2283773). A digest of the protocol: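 HepG2 cells transiently transfected with multiple GAL4-UAS reporter units expressing chimeric zebrafish ER2b-Gal4; 24 h chemical exposure with 3 nM 6-alpha-fluorotestosterone present. Reporter mRNA measured by RT-PCR and capillary electrophoresis; gain of signal fitted versus DMSO.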

For experiment [6], the system named is frog Estrogen Receptor (ESR2), gene 100174814. Briefly: ATG_frER2_XSP1: Attagene TRANS-FACTORIAL Multi-Species (XSP1) HepG2 Assay for frog Estrogen Receptor (ESR2) (AID 2283774). In a few lines:
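HepG2 cells transiently transfected with GAL4-UAS multiplexed reporter units expressing chimeric NR-Gal4 proteins; reporter mRNA measured 24 h after dosing by RT-PCR, FAM labeling, HpaI digestion and capillary electrophoresis. Gain-of-signal relative to DMSO; 3 nM 6-alpha-fluorotestosterone present.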

Experiment [7] deals with zebrafish Estrogen Receptor (ESR2A), gene 317734. The experiment can be described thus: ATG_zfER2a_XSP1: Attagene TRANS-FACTORIAL Multi-Species (XSP1) HepG2 Assay for zebrafish Estrogen Receptor (ESR2A) (AID 2283778). In a few lines:
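HepG2 cells transiently transfected with multiplexed GAL4-UAS reporter units and chimeric NR-GAL4 receptors; 24 h compound exposure with 3 nM 6-alpha-fluorotestosterone present. Reporter mRNA quantified by RT-PCR and capillary electrophoresis, gain-of-signal fitted relative to DMSO.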

The target of experiment [8] is chicken Estrogen Receptor (ESR1), ESR1 (gene 396099) (UniProt P06212). Briefly: ATG_chERa_XSP1: Attagene TRANS-FACTORIAL Multi-Species (XSP1) HepG2 Assay for chicken Estrogen Receptor (ESR1) (AID 2283779). A digest of the protocol:
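HepG2 cells transiently transfected with multiplexed GAL4-UAS reporter units expressing chimeric NR-Gal4 proteins; 3 nM 6-alpha-fluorotestosterone present. Reporter mRNA measured 24 h after dosing by RT-PCR, FAM labelling, HpaI digest and capillary electrophoresis; gain of signal versus DMSO.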

For experiment [9], the target named is Estrogen receptor (Homo sapiens) (UniProt P03372). The experiment can be described thus: ATG_hERa_XSP1: Attagene TRANS-FACTORIAL Multi-Species (XSP1) HepG2 Assay for human Estrogen Receptor (ESR1) (AID 2283780). The protocol: ATG_XSP1_multi-species_TRANS is a cell-based, multiplexed assay created by modifying the existing Attagene TRANS-FACTORIAL system to include a panel of nuclear receptors from some or all the following species: human (Homo sapiens), mouse (Mus musculus), frog (Xenopus laevis), zebrafish (Danio rerio), chicken (Gallus gallus), and turtle (Chrysemys picta). The ECOTOX-FACTORIAL format uses HepG2, a human liver cell line, with measurements taken at 24 hours after chemical dosing in a 24-well plate. Xsp1 included 3 nM 6-alpha-fluorotestosterone to partially stimulate the androgen receptor.ATG_hERa_XSP1 is one of 29 assay components measured or calculated from the ATG_XSP1_multi-species_TRANS assay. It is designed to make measurements of mRNA induction, a form of inducible reporter, as detected with fluorescence intensity signals by Reverse transcription polymerase chain reaction (RT-PCR) and Capillary electrophoresis technology.The assay endpoint ATG_hERa_XSP1 was analyzed in the positive analysis fitting direction relative to DMSO as the negative control and baseline of activity. […] Furthermore, this assay endpoint can be referred to as a primary readout, because this assay has produced multiple assay endpoints where this one serves a reporter gene function. […]
Chain of Estrogen receptor (Homo sapiens) (P03372 whole entry, looked up): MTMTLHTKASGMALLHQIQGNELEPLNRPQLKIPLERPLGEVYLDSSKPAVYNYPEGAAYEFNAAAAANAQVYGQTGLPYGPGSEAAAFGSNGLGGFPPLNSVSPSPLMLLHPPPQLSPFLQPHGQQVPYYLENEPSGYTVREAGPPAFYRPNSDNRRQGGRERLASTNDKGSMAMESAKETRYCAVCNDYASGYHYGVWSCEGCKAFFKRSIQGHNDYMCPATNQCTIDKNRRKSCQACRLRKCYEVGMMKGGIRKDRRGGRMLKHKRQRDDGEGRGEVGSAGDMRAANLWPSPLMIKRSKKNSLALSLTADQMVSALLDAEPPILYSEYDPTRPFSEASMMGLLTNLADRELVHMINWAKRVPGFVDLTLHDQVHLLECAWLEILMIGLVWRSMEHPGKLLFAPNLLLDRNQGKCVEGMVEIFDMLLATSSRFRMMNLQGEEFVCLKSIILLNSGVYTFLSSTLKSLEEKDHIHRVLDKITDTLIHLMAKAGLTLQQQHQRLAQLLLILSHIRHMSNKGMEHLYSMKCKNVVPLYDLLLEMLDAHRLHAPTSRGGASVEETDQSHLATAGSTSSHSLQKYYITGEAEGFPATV

Experiment [10] relates to turtle Estrogen Receptor (ESR1), gene 101933533. Briefly: ATG_trERa_XSP1: Attagene TRANS-FACTORIAL Multi-Species (XSP1) HepG2 Assay for turtle Estrogen Receptor (ESR1) (AID 2283781). A digest of the protocol:
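HepG2 cells transiently transfected with GAL4-UAS reporter units and chimeric NR-Gal4 constructs, dosed for 24 h with 3 nM 6-alpha-fluorotestosterone present. Reporter mRNA was quantified by RT-PCR, fluorescent labelling and capillary electrophoresis, with gain of signal fitted relative to DMSO.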

Chain of zebrafish Estrogen Receptor (ESR1), esr1 (gene 259252) (P57717 whole entry, looked up, the tested form may be a part): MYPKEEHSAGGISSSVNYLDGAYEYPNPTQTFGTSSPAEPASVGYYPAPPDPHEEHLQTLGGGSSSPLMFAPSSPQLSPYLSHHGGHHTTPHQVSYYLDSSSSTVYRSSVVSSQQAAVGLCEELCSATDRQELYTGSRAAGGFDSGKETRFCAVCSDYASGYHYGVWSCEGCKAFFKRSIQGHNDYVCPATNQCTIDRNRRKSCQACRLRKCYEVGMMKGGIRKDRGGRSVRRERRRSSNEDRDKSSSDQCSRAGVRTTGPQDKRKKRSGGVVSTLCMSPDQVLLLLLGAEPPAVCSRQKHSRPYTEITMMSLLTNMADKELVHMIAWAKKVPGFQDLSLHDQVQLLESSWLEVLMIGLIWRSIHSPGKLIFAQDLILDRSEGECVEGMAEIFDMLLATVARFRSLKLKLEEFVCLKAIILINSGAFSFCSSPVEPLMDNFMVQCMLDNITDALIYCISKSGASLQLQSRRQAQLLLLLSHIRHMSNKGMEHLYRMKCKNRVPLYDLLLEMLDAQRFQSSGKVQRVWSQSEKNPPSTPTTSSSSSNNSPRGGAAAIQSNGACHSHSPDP
Chain of chicken Estrogen Receptor (ESR1), ESR1 (gene 396099) (P06212 whole entry, looked up, the tested form may be a part): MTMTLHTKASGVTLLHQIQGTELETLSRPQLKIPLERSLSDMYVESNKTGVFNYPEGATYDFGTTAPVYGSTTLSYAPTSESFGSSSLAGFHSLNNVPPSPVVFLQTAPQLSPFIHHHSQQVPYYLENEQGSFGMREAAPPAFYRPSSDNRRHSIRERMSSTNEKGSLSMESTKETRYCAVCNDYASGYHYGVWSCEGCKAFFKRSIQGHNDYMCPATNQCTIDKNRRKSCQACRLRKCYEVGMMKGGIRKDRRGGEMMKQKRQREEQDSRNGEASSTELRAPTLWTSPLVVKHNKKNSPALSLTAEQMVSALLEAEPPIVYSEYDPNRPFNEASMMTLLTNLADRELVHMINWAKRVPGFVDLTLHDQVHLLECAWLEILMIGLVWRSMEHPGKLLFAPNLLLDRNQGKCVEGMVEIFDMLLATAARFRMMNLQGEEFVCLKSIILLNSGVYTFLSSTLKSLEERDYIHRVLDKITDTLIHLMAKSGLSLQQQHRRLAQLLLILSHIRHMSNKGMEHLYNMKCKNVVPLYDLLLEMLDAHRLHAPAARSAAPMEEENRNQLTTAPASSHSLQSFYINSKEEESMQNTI

As to `O=C(O)C1C(C(=O)O)C2(Cl)C(Cl)=C(Cl)C1(Cl)C2(Cl)Cl` (stereo unspecified), the molecule was classed as inactive in experiment [1] and in [2].
In the case of `ClC1=C(Cl)C2(Cl)C3C(Cl)C(Cl)CC3C1(Cl)C2(Cl)Cl` (stereo unspecified), the AC50 was 11.9 µM (active) in experiment [1] and 13.6 µM (active) in experiment [2].
For `[N-]=[N+]=[N-]`, the call in experiment [1] was inactive. Further, the AC50 in experiment [2] is 50 µM (active).
Consider `CCCCN(CCCC)SN(C)C(=O)Oc1cccc2c1OC(C)(C)C2`, for which the AC50 in experiment [1] was 57.4 µM (active); in [2], 49.2 µM (active).
Take `O=P(Oc1ccccc1)(Oc1ccccc1)Oc1ccccc1`: the molecule was classed as inactive in experiment [3], in experiment [4] and in [7]. Moreover, the concentration at half-maximal activity (AC50) in experiment [5] was 5.84 µM (active); in experiment [6], 2.77 µM (active); in [8], 0.8 µM (active); in [9], 0.991 µM (active); in [10], 1.66 µM (active).
Turning to `ClC(Cl)(Cl)c1ccccc1`, the molecule was classed as inactive in [1] and in experiment [2].
For the molecule `Nc1ccc(Cl)cc1`, the AC50 was 5.62 µM (active) in [1] and 8.97 µM (active) in experiment [2].
The corresponding values for `CC1(C)CN=C(NN=C(/C=C/c2ccc(C(F)(F)F)cc2)/C=C/c2ccc(C(F)(F)F)cc2)NC1` are 12.6 µM (active) and 11.1 µM (active).
As for `CCCCC(CC)COP(=O)(Oc1ccccc1)Oc1ccccc1` (stereo unspecified), the molecule was called inactive in [1]. In experiment [2], the AC50 is 16.6 µM (active).
For `CCNc1nc(Cl)nc(NC(C)(C)C)n1`, the result in [1] and in experiment [2] was inactive.
For the molecule `CCCN(CCC)c1c([N+](=O)[O-])cc(C(C)C)cc1[N+](=O)[O-]`, the values for the half-maximal activity concentration (AC50) in [1] and in [2] were 45.2 µM (active) and 58.7 µM (active), respectively.
`Cc1ccc([N+](=O)[O-])cc1C`: the call in experiment [1] and in experiment [2] was inactive.
`CCOC(=O)c1ccccc1N`: the call in [1] was inactive.
Turning to `O=[N+]([O-])c1ccc(Cl)c(Cl)c1`, the molecule was called inactive in experiment [1] and in experiment [2].
`CCOc1ccc(C(C)(C)COCc2cccc(Oc3ccccc3)c2)cc1`: in [1], the outcome was inactive. The concentration at half-maximal activity (AC50) in experiment [2] is 50 µM (active).
As to `O=P(OCC(Br)CBr)(OCC(Br)CBr)OCC(Br)CBr` (stereo unspecified), the half-maximal activity concentration (AC50) in experiment [1] was 23.3 µM (active). In addition, the call in experiment [2] was inactive.
In the case of `CCCCN(CCCC)N=O`, the result in [1] and in experiment [2] was inactive.
For `CCCCc1ccc(O)cc1`, the outcome in experiment [1] was inactive. Besides, the AC50 in experiment [2] was 8.13 µM (active).
On to `CCC(C)(C)c1ccc(O)cc1`, for which the AC50 is 67 µM (active) in [1] and 71.7 µM (active) in [2].
Take `CCCCOCC1CO1` (stereo unspecified): the molecule was called inactive in [1] and in [2].
Turning to `CO/N=C(/C(=O)OC)c1ccccc1COc1ccccc1C`, the result in [1] and in [2] was inactive.
For `c1cc2c3c(cccc3c1)CC2`, the call in experiment [1] and in experiment [2] was inactive.
Consider `O=c1ssc(Cl)c1Cl`, for which, in experiment [1], the AC50 was 0.671 µM (active). The call in [2] was inactive.
Take `CCC1(c2ccccc2)C(=O)N=C(O)NC1=O` (stereo unspecified): the molecule was classed as inactive in experiment [1] and in experiment [2].
As to `O=S(=O)(c1ccc(O)cc1)c1ccc(O)cc1`, the result in [1] was inactive.
As to `O=C(O)C(Cl)Cl`, the result in [1] and in experiment [2] was inactive.
Turning to `O=C(CBr)OCc1ccccc1`, the molecule was called inactive in [1].
Regarding `c1nc[nH]n1`, the call in experiment [2] was inactive.
Still for that read-out and setting: to `CCCCC(CC)COC(=O)c1c(Br)c(Br)c(Br)c(Br)c1C(=O)OCC(CC)CCCC` (stereo unspecified) belongs “inactive”; to `Cc1ccc(N)cc1N`, “inactive”; to `FC(F)(F)c1ccc(Cl)cc1`, “inactive”.
`ClC(Cl)c1ccccc1`: the molecule was called inactive in [1] and in experiment [2].
For `CCOP(=S)(Oc1ccc([N+](=O)[O-])cc1)c1ccccc1` (stereo unspecified), the AC50 in experiment [1] is 50 µM (active); in [2] it was 14.9 µM (active).
For `c1ccc2c(c1)Nc1ccccc1S2`, the result in experiment [1] was inactive. Besides, in experiment [2], the concentration at half-maximal activity (AC50) is 21.7 µM (active).
`CCCCN(CC)C(=O)SCCC`: the molecule was classed as inactive in [1] and in [2].
`CCOC(=O)c1ccccc1C(=O)OCC`: the result in experiment [2] was inactive.
Still for that read-out and setting: to `Nc1ccc2ccccc2c1` belongs “inactive”.
For the molecule `CC(Cc1ccc(OCC(=O)O)cc1)NCC(O)c1csc(C(F)(F)F)n1` (stereo unspecified), the molecule was classed as inactive in experiment [1] and in experiment [2].
In the case of `CCN(CC)c1ccccc1`, the molecule was classed as inactive in experiment [2].
As to `Nc1cc2c3c(c1)C(c1ccccc1)=N[C@@H](NC(=O)c1cccnc1)C(=O)N3CC2`, the molecule was classed as inactive in experiment [1] and in experiment [2].
Regarding `O=S1(=O)OCC2C(CO1)C1(Cl)C(Cl)=C(Cl)C2(Cl)C1(Cl)Cl` (stereo unspecified), in [2], the molecule was classed as inactive.
Turning to `O=C(O)CF`, the result in [1] and in experiment [2] was inactive.
Take `CCCCCCCc1ccc(O)cc1`: the half-maximal activity concentration (AC50) in experiment [1] is 29.2 µM (active); in [2], 50 µM (active).
For `CCOP(=S)(OCC)SCSCC`, in [1], the AC50 was 83.4 µM (active). The molecule was classed as inactive in experiment [2].
Turning to `Cc1cccc(N)c1`, the result in [1] and in experiment [2] was inactive.
Consider `CC(C)(C)N(NC(=O)c1ccc(Cl)cc1)C(=O)c1ccccc1`, for which the molecule was classed as inactive in experiment [1] and in experiment [2].
With `CSC(C)(C)C=NO`, the result in experiment [1] and in experiment [2] was inactive.
`OCC1CO1` (stereo unspecified): the molecule was classed as inactive in experiment [1] and in experiment [2].
For `CCCCOCCOP(=O)(OCCOCCCC)OCCOCCCC`, the outcome in experiment [1] and in [2] was inactive.
`COC(N)=O`: the outcome in experiment [2] was inactive.
For `O=[N+]([O-])c1ccccc1`, the result in experiment [1] and in experiment [2] was inactive.
As for `COCCOCCO`, the call in experiment [2] was inactive.
Still for that read-out and setting: the result for `CN(C)C(=O)Cl` reads “inactive”; that for `CC(Cl)(Cl)C(=O)O`, “inactive”.
Take `O=P1(N(CCCl)CCCl)NCCCO1` (stereo unspecified): the result in [1] and in [2] was inactive.

The term AC50 denotes the concentration at which the activity in the assay is half-maximal.
